Source: PubChem (National Center for Advancing Translational Sciences (NCATS))
This is a sample that favours compounds with a hit; in the whole collection about 21% have one here.
DT40 TDP1 CPT: growth inhibition of DT40 Tdp1-/-;hTDP1 cells with camptothecin (screen for TDP1 inhibitors); chicken DT40 Tdp1-/-;hTDP1 cells + 20 nM CPT, ATP luminescence, 48 h; hit rate 12% among 420,000; Potency, µM (series often up to 46.2 µM), most hits filed as inhibitors; AID 686979; also: nearly all actives have a fitted effect of over 55% in size
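Chicken DT40 Tdp1-/- cells complemented with human TDP1, 400 cells/well, exposed to compounds plus 20 nM camptothecin for at least 48 h at 37 C; viability read as ATP content by CellTiter-Glo luminescence.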
ELG1 DNA repair: ELG1-dependent DNA repair inhibition; HEK293T ELG1-luciferase reporter, luminescence, 16 h; DNA damage induced by 5-fluorouridine; Potency, µM (top dose mostly 46.1 µM), most hits filed as inhibitors; hit rate 2.3% among 330,000; also: nearly all actives have a fitted effect of over 55% in size
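Reporter activity after DNA damage by 5-fluorouridine is monitored. Compound-treated cells incubate 16 hr at 37 °C, then ONE-Glo is added for 30 min before luminescence reading.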
TDP1 cell noCPT: qHTS for Inhibitors of human tyrosyl-DNA phosphodiesterase 1 (TDP1): qHTS in cells in absence of CPT; hit rate 15% among 420,000; Potency, µM (doses to about 46.2 µM), hits mostly inhibitors; DT40 Tdp1-/- hTDP1 cells, no CPT, ATP luminescence, 48 h; AID 686978, 2013; also: nearly all actives have a fitted effect of over 55% in size
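Seeded 400 DT40-hTDP1 cells/well (vehicle DMSO, no 20 nM CPT); pinned compounds; ≥48 hr at 37 °C; CellTiter-Glo luminescence as viability measure.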
IL-1B inflam inh: inflammasome signaling inhibition, IL-1 beta readout | THP-1 LPS/ATP IL-1B secretion, AlphaLISA, 16 h; stronger effect = lower value | activity change, % at 57.5 µM | hit rate 4.7% among 360,000 | AID 743279; in the data active = activity change below about -50%; inconclusive = mostly about -30% to -49%
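THP-1 cells pretreated 1 hr with compounds (up to 57.5 uM final), then stimulated with LPS (250 ng/mL final) plus ATP (1.25 mM final); secreted IL-1B measured by AlphaLISA after 16 hr, decreased signal indicating inhibition.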
Gal4-VP16 FLuc: counter-screen for ROR gamma inhibitors: Gal4-VP16 reporter | Drosophila S2 Gal4-VP16 UAS-luciferase, luminescence, 20 h | Potency, µM (doses to about 53.6 µM), actives largely listed as inhibitors | hit rate 3.5% among 310,000 | AID 2546;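 also: Gal4-VP16 expression switched on by copper sulfate through the metallothionein promoter; nearly all actives have a fitted effect of over 50% in size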
RORgamma inh: blocks mouse ROR gamma transcriptional activity; Drosophila S2 Gal4-RORgamma UAS-luciferase reporter, 20 h; P51450; Potency, µM (doses to about 53.6 µM), actives largely listed as inhibitors; hit rate 5.4% among 310,000; also: nearly all actives have a fitted effect of over 60% in size
Target sequence (P51450 whole entry, looked up, the tested form may be a part): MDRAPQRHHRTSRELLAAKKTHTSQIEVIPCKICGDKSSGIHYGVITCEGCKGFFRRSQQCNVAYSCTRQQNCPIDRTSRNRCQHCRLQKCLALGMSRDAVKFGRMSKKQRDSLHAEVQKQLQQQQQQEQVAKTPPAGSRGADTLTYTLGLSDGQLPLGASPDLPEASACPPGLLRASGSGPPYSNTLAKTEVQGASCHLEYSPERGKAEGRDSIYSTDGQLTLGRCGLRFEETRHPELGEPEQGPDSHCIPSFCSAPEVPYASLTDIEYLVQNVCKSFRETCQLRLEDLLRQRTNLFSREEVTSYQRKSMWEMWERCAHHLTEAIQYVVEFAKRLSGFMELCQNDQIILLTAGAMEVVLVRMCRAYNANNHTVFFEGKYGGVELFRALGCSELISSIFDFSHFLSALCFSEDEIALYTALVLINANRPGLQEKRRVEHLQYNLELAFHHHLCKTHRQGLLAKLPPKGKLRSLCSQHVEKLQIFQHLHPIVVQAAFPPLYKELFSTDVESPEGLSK
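ROR gamma transcriptional activity was tracked as Gal4-UAS luciferase output in stably transfected Drosophila Schneider cells, with compound added 1 hr before 700 uM copper sulfate induction and a 20 hr ambient-temperature incubation.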
A number is an active result; [ ] = remark or other dose. Unless noted, calls follow the shape of the dose curve; as a rule, active = well fitted curve in the direction sought with a large enough effect; inconclusive = small, poorly fitted or top-dose-only effect, or another doubt; inactive = no such curve, though single readings can be large; an effect the other way counts as inactive or inconclusive.

For Cc1ccc(C)c(NS(=O)(=O)c2ccc(-c3cnc(C4CC4)o3)cc2)c1 the results were DT40 TDP1 CPT 0.0058µM, ELG1 DNA repair inconclusive, TDP1 cell noCPT 0.0052µM, IL-1B inflam inh inactive, Gal4-VP16 FLuc inactive and RORgamma inh inconclusive.
For CC1=NNC(=O)/C1=C\c1cn(-c2ccccc2)nc1-c1ccc(Cl)cc1 the results were DT40 TDP1 CPT 5.17µM, ELG1 DNA repair 9.2µM, TDP1 cell noCPT 5.17µM, IL-1B inflam inh -118.6, Gal4-VP16 FLuc 3.16µM and RORgamma inh 5.01µM.
Screening O=C1N[C@@H](c2ccccc2)COC(=O)[C@H](Cc2ccc(F)cc2)C/C=C\C[C@H]1CC(=O)N(CCO)Cc1ccccc1 returned DT40 TDP1 CPT inactive, TDP1 cell noCPT inactive and IL-1B inflam inh inactive.
Nc1c(C(=O)Nc2ccc(Cl)cc2)sc2nc(N3CCOCC3)c3c(c12)CCCC3 was read as DT40 TDP1 CPT inconclusive, ELG1 DNA repair inactive, TDP1 cell noCPT 15µM, IL-1B inflam inh inactive, Gal4-VP16 FLuc inactive and RORgamma inh inactive.
For O=C1CCN(CCc2ccccc2)CCN1CCSc1ccc(Br)cc1 the results were DT40 TDP1 CPT inconclusive, ELG1 DNA repair inactive, TDP1 cell noCPT inconclusive, IL-1B inflam inh inactive, Gal4-VP16 FLuc inactive and RORgamma inh inactive.
For CC1(C)C(=O)NC(=O)N1Cc1ccccc1 the results were DT40 TDP1 CPT inactive, ELG1 DNA repair inactive, TDP1 cell noCPT inactive and IL-1B inflam inh inactive.
CN1CCN(c2ncc3nc(-c4cc(F)cc(F)c4)c(=O)n(-c4ccccc4)c3n2)CC1 was read as DT40 TDP1 CPT inactive, TDP1 cell noCPT inactive, Gal4-VP16 FLuc inactive and RORgamma inh inactive.
CSc1ccc(CCNS(=O)(=O)c2cc(-c3cc(C)no3)ccc2C)cc1 was read as DT40 TDP1 CPT inconclusive and TDP1 cell noCPT 20.6µM.
Screening COc1cc2c(cc1OC)C(c1cc(Br)ccc1O)N(C(C)=O)CC2 (stereo unspecified) returned DT40 TDP1 CPT inactive, TDP1 cell noCPT inactive and IL-1B inflam inh inactive.
`CN1CCN(c2nc(-c3ccccc3)nc(-c3ccc(F)cc3)c2C#N)CC1` gave DT40 TDP1 CPT inconclusive, ELG1 DNA repair inconclusive, TDP1 cell noCPT inconclusive, IL-1B inflam inh -61, Gal4-VP16 FLuc inactive and RORgamma inh inactive.
Cc1ccccc1Oc1nc(-c2ccccn2)nc2ccccc12 was read as DT40 TDP1 CPT 4.1µM, ELG1 DNA repair inconclusive, TDP1 cell noCPT 5.2µM, IL-1B inflam inh inconclusive, Gal4-VP16 FLuc 1.3µM and RORgamma inh 0.32µM.
For CCOc1ccc(-c2nnc(-c3cccs3)o2)cc1 the results were DT40 TDP1 CPT inactive, ELG1 DNA repair inconclusive, TDP1 cell noCPT inactive, IL-1B inflam inh inconclusive, Gal4-VP16 FLuc inconclusive and RORgamma inh 11µM.
For CN(C)C(=O)c1ccc(-c2nc(Nc3ccncc3)c3ccccc3n2)cc1 the results were DT40 TDP1 CPT inconclusive, TDP1 cell noCPT inconclusive, Gal4-VP16 FLuc inactive and RORgamma inh inactive.
Screening O=C(COC(=O)C(CO)NS(=O)(=O)c1ccc(Br)cc1)Nc1ccc2c(c1)OCCO2 (stereo unspecified) returned DT40 TDP1 CPT inactive, ELG1 DNA repair inactive, TDP1 cell noCPT inactive and IL-1B inflam inh inactive.
Screening Cn1cc(/C=C/c2ccc3ccccc3n2)c2ccccc21 returned DT40 TDP1 CPT 11µM and TDP1 cell noCPT 10µM.
CCOC(=O)[C@]12CCC=C1N(Cc1cccc3ccccc13)C(=O)[C@H](CC(=O)NCc1ccc(C)o1)C2 was read as DT40 TDP1 CPT 16µM, TDP1 cell noCPT 23µM and IL-1B inflam inh inactive.
For CC(=O)c1ccc(N2CCN(CC(O)COC(c3ccccc3)c3ccccc3C)CC2)cc1 (stereo unspecified) the results were DT40 TDP1 CPT 23µM, ELG1 DNA repair inactive, TDP1 cell noCPT inconclusive, IL-1B inflam inh inconclusive, Gal4-VP16 FLuc inactive and RORgamma inh inactive.
CCC(=O)c1ccc(OCC(=O)OC(C)C(=O)NCc2ccc3c(c2)OCO3)cc1 (stereo unspecified) was read as DT40 TDP1 CPT inactive, ELG1 DNA repair inactive, TDP1 cell noCPT inactive and IL-1B inflam inh inactive.
